Screens from PubChem BioAssay.
M1 ag: activates human CHRM1 receptor; CHO-K1 hM1, Fluo-8 calcium fluorescence, agonist mode; 0% DMSO, 100% acetylcholine EC100; activation, % at 3 µM; actives 0.33% (n = 360,000); AID 588814;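 active = activation above the run's mean compound activation plus 3 SD, cut at about 16% in these data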;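 note: peak over basal fluorescence ratio within a 140 s kinetic read after compound addition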
Target sequence (P11229 whole entry, looked up): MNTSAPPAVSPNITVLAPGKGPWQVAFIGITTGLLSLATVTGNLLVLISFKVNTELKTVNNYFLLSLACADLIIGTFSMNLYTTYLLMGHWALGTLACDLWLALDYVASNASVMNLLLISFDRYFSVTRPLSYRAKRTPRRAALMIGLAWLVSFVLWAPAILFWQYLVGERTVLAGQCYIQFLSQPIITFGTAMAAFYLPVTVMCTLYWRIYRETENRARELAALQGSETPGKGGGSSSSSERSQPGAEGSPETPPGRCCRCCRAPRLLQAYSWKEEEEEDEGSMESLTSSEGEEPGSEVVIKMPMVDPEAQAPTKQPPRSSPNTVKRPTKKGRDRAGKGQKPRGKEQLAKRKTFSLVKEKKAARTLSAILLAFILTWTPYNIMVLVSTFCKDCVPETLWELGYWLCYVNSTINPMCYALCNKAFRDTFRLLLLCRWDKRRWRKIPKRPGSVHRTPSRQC
CHRM4 PAM: CHRM4 positive allosteric modulation; P08173; CHO-K1 hM4/Gqi5, Fluo-8 calcium fluorescence, ACh EC20; 0% = ACh EC20, 100% = maximal ACh; activation, % at 3 µM; actives 0.4% (n = 360,000); AID 624126;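 active = activation above its plate's cutoff, the mean activation of sample wells plus 3 SD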
CHRM4 agonist: agonists of human muscarinic M4 receptor (CHRM4). P08173. CHO-K1 hM4/Gqi5, Fluo-8 calcium fluorescence; vehicle 0%, full acetylcholine response 100%. activation, % at 3 µM. actives 0.14% (n = 360,000);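 active = activation above the run mean over all test wells plus 3 SD, cut at about 32% in these data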;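 note: peak over basal fluorescence ratio per well then scaled between controls; 0% = DMSO wells and 100% = acetylcholine at EC100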
CHRM4 antagonist: blocks acetylcholine activation of human M4 receptor | actives 0.73% (n = 360,000) | P08173 | inhibition, % at 3 µM | AID 624125 | CHO-hM4 cells, ACh EC80, Fluo-8 calcium fluorescence;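 active = inhibition above its plate's cutoff, the mean inhibition of sample wells plus 3 SD, cut at about 27% in these data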;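 note: 0% = acetylcholine EC80 with DMSO and 100% = DMSO without agonist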
CHRM1 antagonist: antagonists of human M1 muscarinic receptor; P11229; CHO-K1 hM1, Fluo-8 calcium fluorescence, ACh EC80 antagonist; inhibition, % at 3 µM; actives 1.3% (n = 360,000); AID 588852;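 active = percent inhibition above its own plate's cutoff, namely the mean of that plate's compound wells plus 3 SD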;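 note: peak over basal fluorescence ratio during 140 s after agonist addition; 0% = ACh EC80 plus DMSO and 100% = DMSO alone without agonist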
CHRM1 PAM: positive allosteric modulators of human M1 muscarinic receptor | AID 588819 | actives 0.088% (n = 360,000) | CHO-K1 hM1, Fluo-8 calcium fluorescence, ACh EC20; 0% = ACh EC20, 100% = maximal ACh | activation, % at 3 µM | P11229; in the data active = activation above about 19%, passing the limit was not always enough
The depositor's hits bear a star; . = no result given. Hits are enriched below; roughly 2.2% of the tested compounds scored in any of these assays.

SMILES	M1 ag	CHRM4 PAM	CHRM4 agonist	CHRM4 antagonist	CHRM1 antagonist	CHRM1 PAM
CCc1ccc(-c2nc(CN3CCC(C(=O)N4CCN(c5ccccn5)CC4)CC3)c(C)o2)cc1	-5	-13	7	-1	24	-16
CCN(CC)CCOc1ccccc1C(C)=O	-14	-10	1	13	40*	-34
Fc1ccc(Nc2nnc(C(F)(F)F)s2)cc1Cl	0	-8	11	12	37*	-15
CC(=O)c1c(C)[nH]c(C(=O)CN2C(=O)NC(C)(c3ccc(C)cc3)C2=O)c1C (stereo not given)	27*	7	36*	-1	9	4
CC1CCN(c2nc3c(c(=O)[nH]c(=O)n3C)n2CCSc2ncccn2)CC1	-2	2	0	-6	-17	11
CCN(CC(=O)Nc1ccc(NC(C)=O)cc1)C(=O)CN1C(=O)NC(C)(c2ccc3ccccc3c2)C1=O (stereo not given)	-1	27*	1	-8	-7	11
O=C(CN1CCN(Cc2ccc3c(c2)OCO3)CC1)Nc1ccc(N2CCOCC2)cc1	-13	-9	0	-8	-1	1
COC(=O)c1cnn(-c2ccc(C)c(C)c2)c1-n1cccc1	-2	1	2	0	1	-1
O=C(CCCN1C(=O)/C(=C/c2ccccc2Cl)SC1=S)NNC(=O)c1ccc(Cl)cc1Cl	-1	12	0	-6	-17	5
Cc1ccnc(SCc2cc(=O)c(OC(=O)c3ccc(Br)o3)co2)n1	2	3	0	9	-7	8
Cc1ccc(C(C)C)c(OCCCCN2CCNCC2)c1	-8	-5	4	-3	-7	-3
CCOC(=O)C1=C(C)N=C2c3ccccc3C(=O)C2C1c1ccc(Cl)cc1 (stereo not given)	-3	-7	6	6	15	-9
Cc1cc(NC(=O)c2ccc(F)c(S(=O)(=O)N3CCCCC3)c2)no1	-2	-14	0	51*	-3	6
CC(C)NC(=O)N(C)C[C@H]1Oc2ccc(NC(=O)CCC(F)(F)F)cc2C(=O)N([C@H](C)CO)C[C@@H]1C	-2	14	1	-5	-1	9
CC1CCC(C(C)C)C(OC(=O)COC(=O)c2cccn2C)C1 (stereo not given)	-5	-4	-1	3	-3	2
COc1ccc(C)cc1NC(=O)CCN1CC(C)OC(C)C1 (stereo not given)	-3	20*	2	-7	-7	11
Nc1cc(=O)[nH]c(SCC(=O)c2ccc(F)cc2)n1	-5	7	1	-9	3	-1
Cc1ccc(NC(=O)c2cc(S(=O)(=O)NCCC3=CCCCC3)ccc2F)cc1	-7	-7	-2	3	-2	6
O=C(NC(=O)c1ccc(C(F)(F)F)cc1)Nc1ccc(-c2cnco2)cc1	1	15	0	5	-21	21
S=C(Nc1ccc(Cl)cc1Cl)N1CCOCC1	1	21*	1	6	-8	10
C/C(=N\NC(=S)NC(C)C)c1ccc(Cl)s1	-10	-34	-2	27*	81*	-24
c1ccn2cc(C34CC5CC(CC(C5)C3)C4)nc2c1	-6	-27	2	60*	54*	-23
CN(C)C(CNC(=O)c1ccc(NC(=O)CC#N)cc1)c1ccccc1 (stereo not given)	-8	-13	0	-6	30*	-20
CC1(C)CC(=O)C=C(c2cccc(CO)c2)C1	-5	0	1	-4	4	0
Nc1nc2ccccc2n1S(=O)(=O)c1ccc(Cl)cc1	-11	-14	2	52*	79*	-34
SMILES	M1 ag	CHRM4 PAM	CHRM4 agonist	CHRM4 antagonist	CHRM1 antagonist	CHRM1 PAM
O=C(NCCN1CCOCC1)N1c2ccccc2Sc2ccccc21	-5	-15	1	38*	62*	-24
CCOC(=O)Nc1ccc2c(CN3CCN(S(=O)(=O)c4ccc(C(C)C)cc4)CC3)cc(=O)oc2c1	-2	7	0	-9	-10	10
CC(C)(C)Nc1nc(NC(C)(C)C)nc(-n2ccnc2)n1	-7	7	-2	-8	-1	-6
NS(=O)(=O)c1ccc(CCNS(=O)(=O)c2ccc(Cl)cc2)cc1	-3	-2	0	-4	101*	-10
CC[N+](C)(C)c1cccc(O)c1	16*	1	4	-22	-26	-1
Cc1noc(NS(=O)(=O)c2ccc(NC(=O)/C=C/c3ccc(Br)cc3)cc2)c1C	0	16*	0	-6	-17	17
Cc1c(-n2c(SCC(N)=O)nc3ccccc3c2=O)c(=O)n(-c2ccccc2)n1C	-6	-7	0	0	3	3
c1ccc(COc2ccc(-c3csnn3)cc2)cc1	-1	7	0	7	-4	3
Nc1ccc2c(c1)Oc1ccccc1C=C2	-2	-7	2	-4	14	-1
C[N+](C)(C)CCCCCC[N+](C)(C)C	1	-3	1	-8	-33	6
COc1cc(C(O)c2nc(-c3ccc(N(C)C)cc3)cs2)ccc1F (stereo not given)	5	-12	41*	9	16	-20
c1ccc(Oc2cccc(CN3CCCCC3)c2)cc1	-13	-13	1	15	46*	-32
COc1cccc(C2Nc3ccccc3C(=O)N2c2ccc(F)cc2)c1O (stereo not given)	-3	-1	1	-6	-6	7
COC(=O)c1ccc(CN2CCCC(CNC(=O)Cc3ccc(OC)cc3)C2)cc1 (stereo not given)	30*	-3	2	6	14	-6
CNCC/C=C1/c2ccccc2CSc2ccccc21	-2	-20	7	43*	95*	-21
CC(=O)Nc1cccc(-c2ccnc3c2CC(C)(C(=O)Nc2ccc(Cl)c(C(F)(F)F)c2)O3)c1 (stereo not given)	-1	2	2	1	14	-3
Cc1cccc(C(=O)OC(C)C(=O)Nc2ccc(S(=O)(=O)N3CCCC3)cc2)c1O (stereo not given)	-5	-19	19	13	29*	-16
CCOC(=O)C1(CC2CC2)CCN(Cc2cn(C)c3ccccc23)CC1	-11	-17	7	6	32*	-24
CC(Oc1ccc(Br)cc1)C(=O)Nc1ccc(S(=O)(=O)N(C)C2CCN(C)CC2)cc1 (stereo not given)	55*	-11	96*	31*	67*	-19
OCc1nc2ccccc2n1CCc1ccccc1	-3	3	0	-8	-10	8
